# SARS PLP yeast: SARS-CoV PLP inhibition in yeast. S. cerevisiae expressing SARS-CoV PLpro, growth rescue. Potency, µM (series often up to 32.9 µM), for the others: at the highest dose activity, positive = growth rescue, actives largely listed as activators. 330,000 tested, 0.19% active. AID 485353; calls by dose curve; further: 0% is about no effect; nearly all actives have a fitted effect of over 55% in size
# RE007 growth inh: less growth of the S. pombe RE007 Vpr strain; AID 651644; 360,000 tested, 0.21% active; S. pombe RE007 Vpr strain, BacTiter-Glo ATP luminescence, 24 h; Potency, µM (series often up to 92.2 µM), without a hit: top-dose activity change, negative = less growth, actives largely listed as inhibitors; active means well fitted falling curve with a large enough effect; inconclusive means small, poorly fitted or top-dose-only effect; inactive means no such curve, though single readings can be large or run the other way; further: on the % scale 0 is the no-effect control and ±100 the full control effect; nearly all actives have a fitted effect of over 50% in size
#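 Fission yeast RE007 carrying one integrated HIV-1 vpr copy, seeded at OD 0.01 in PMG+AL medium with 23 nL pinned compound. Grown 24 h at 30 degrees; viability read by BacTiter-Glo luminescence after 5 min.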
# TbPYK inhibitor: T. brucei pyruvate kinase inhibition; Q57TT1; Potency, µM (top dose mostly 76.8 µM), inactives show at the highest dose activity, negative = inhibition, hits mostly inhibitors; 410,000 tested, 0.12% active; AID 624173; TbPYK enzyme, Kinase-Glo Plus ATP luminescence, 45 min; further: on the % scale 0 is the no-effect control and ±100 the full control effect; nearly all actives have a fitted effect of over 50% in size
#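 Quantitative HTS: titrated library compounds versus trypanosomal pyruvate kinase in TEA buffer (pH 7.2) containing KCl, MgCl2, BSA and Tween-20. Reactions were initiated with ADP, 130 uM final. Kinase-Glo Plus luminescence was read after 45 min at RT.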
# Sm TGR inh: inhibitors of Schistosoma mansoni thioredoxin glutathione reductase; Q962Y6; purified TGR, DTNB reduction, TNB absorbance 405 nm; Potency, µM (doses to about 114 µM), without a hit: top-dose activity change, negative = inhibition, usual class: inhibitors; 360,000 tested, 3% active; AID 485364; further: on the % scale 0 is the no-effect control and ±100 the full control effect; nearly all actives have a fitted effect of over 60% in size
#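 TGR 20 nM + NADPH 100 uM (dispensed conc.), cpd preinc 15 min RT; start with NADPH (500 uM addition) then DTNB (15 mM addition). Kinetic TNB absorbance, 405 nm filter. Four-parameter Hill fit across titration.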
# NS1 function inh: influenza NS1 inhibition; 270,000 tested, 0.4% active; Potency, µM (doses to about 46.1 µM), without a hit: at the highest dose activity, positive = more growth; calls by dose curve; further: actives are rising curves; nearly all actives have a fitted effect of over 50% in size
#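 A cell-based growth assay was used: compounds that relieve NS1-induced slow growth of budding yeast raise OD600. Assay medium was yeast nitrogen base with ammonium sulphate and -URA supplement, pH 6.0, with 2% galactose.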
# LmPK inh: blocks Leishmania mexicana pyruvate kinase activity | Potency, µM (titrated, usually from 57.5 µM), without a hit: at the top dose activity change, negative = inhibition, most hits filed as inhibitors | Q27686 | purified LmPK, Kinase-Glo ATP luminescence, 1 h | AID 1721 | 290,000 tested, 0.37% active; further: on the % scale 0 is the no-effect control and ±100 the full control effect
# Target sequence (Q27686 whole entry, looked up): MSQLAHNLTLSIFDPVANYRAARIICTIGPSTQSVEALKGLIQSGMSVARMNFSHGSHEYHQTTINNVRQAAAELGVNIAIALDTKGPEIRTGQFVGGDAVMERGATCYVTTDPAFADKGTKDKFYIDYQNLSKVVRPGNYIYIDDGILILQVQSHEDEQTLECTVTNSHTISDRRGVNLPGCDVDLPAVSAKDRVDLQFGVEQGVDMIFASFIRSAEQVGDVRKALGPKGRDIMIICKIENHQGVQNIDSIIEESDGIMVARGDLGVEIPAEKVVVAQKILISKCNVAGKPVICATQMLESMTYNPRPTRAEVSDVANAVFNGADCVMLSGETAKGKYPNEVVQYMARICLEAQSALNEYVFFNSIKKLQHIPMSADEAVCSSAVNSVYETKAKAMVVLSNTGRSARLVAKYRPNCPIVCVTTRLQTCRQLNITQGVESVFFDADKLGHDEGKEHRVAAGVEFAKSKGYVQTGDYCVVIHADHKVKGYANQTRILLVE
#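 Purified LmPK (0.1 nM) with 0.5 mM PEP and 0.1 mM ADP in imidazole buffer pH 7.2 with MgCl2/KCl, 1 h at room temperature. ATP formed was read by luciferase luminescence and normalized to no-enzyme and uninhibited controls.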
# Starred values were filed as active, the others as inactive; ? = inconclusive; / = no result given; ! = repeats disagree; [ ] = dose if it differs, or a comment. Hits are enriched below; roughly 3.3% of the tested compounds scored in any of these assays. Unless noted, the call rests on the fitted dose curve; in most records, active means well fitted curve in the direction sought with a large enough effect; inconclusive means small, poorly fitted or top-dose-only effect, or another doubt; inactive means no such curve, though single readings can be large; an effect the other way counts as inactive or inconclusive. Potency means the concentration at half of the fitted maximal effect.
SMILES,SARS PLP yeast,RE007 growth inh,TbPYK inhibitor,Sm TGR inh,NS1 function inh,LmPK inh
CCSc1nnc2ccc(-c3ccco3)nn12,-2%,5%,0%,35µM*,/,2%[11.5 µM]
CCc1c(C)c2ccc(O)c(CN3CCN(c4cc(Cl)ccc4C)CC3)c2oc1=O,/,/,-6%,-1%,/,/
COc1ccc(-c2ccc(CCC(=O)O)o2)cc1,-3%,-27%,?,2.8µM*,-5%,-9%
CCCSc1oc(-c2cccs2)nc1S(=O)(=O)c1ccc(Cl)cc1,/,/,-6%,-2%,/,/
C=CC1=C2C=C(C3CC3)N(Cc3ccccc3)C=C2C(=O)C(C)(OC(=O)c2ccco2)C1=O (stereo unspecified),/,/,/,/,/,-6%[11.5 µM]
Clc1ccccc1N1CCN(Cc2c[nH]c3ccccc23)CC1,/,-14%,36%,/,/,/
N#Cc1ccccc1Cn1c(=O)n(CCCC(=O)NCc2ccccc2Cl)c(=O)c2ccccc21,/,/,-8%,-7%,/,/
CC[C@H](CN(C)C)C(=O)c1ccco1,/,/,/,/,-4%,/
COC(=O)C1=C(O)/C(=C\c2ccc(CNC(=O)C(=O)Nc3ccc(C)c(C)c3)o2)N=C1C,6%,0%,-11%,32µM*,-1%,13%
Cc1ccc(SC(C)C(=O)O/N=C(\N)c2ccncc2)cc1 (stereo unspecified),-6%,4%,3%,40µM*,-31%,-7%
O=C(O)Cc1sc(N/N=C\c2ccncc2)nc1-c1ccccc1,12%,20%,-18%,0.25µM*,19%,7%
c1ccc(CCN2CCCCCC2)nc1,/,/,/,/,0%,/
CCC1CO/C(=C(\C(Cl)=C(Cl)Cl)[N+](=O)[O-])N1Cc1ccc(Cl)nc1 (stereo unspecified),1%,5%,-5%,0%,3%,0%
S=C(NCc1ccco1)Nc1cccc(Cl)c1Cl,7%,24%,-1%,7.9µM*,4%,-1%
CCc1ccc2oc(-c3ccc(C)c(NC(=O)c4ccc(C#N)cc4F)c3)nc2c1,/,/,-9%,6%,/,/
COc1ccc(NC(=O)N2CCc3nc(COc4ccccc4)c4c(c3C2)CO[C@@H](C)C4)cc1,/,/,/,/,/,-4%[11.5 µM]
CCOC(=O)C1(Cc2ccccc2C)CCCN(Cc2cc(OC)c(O)c(OC)c2)C1 (stereo unspecified),-1%,0%,-2%,4.5µM*,8%,4%
O=C(C1CC(=O)N(c2ccc(F)cc2)C1)N1CCC(c2nc3ccccc3[nH]2)CC1 (stereo unspecified),2%,3%,1%,-4%,/,/
NCCP(=O)(O)O,/,/,/,/,-11%,/
NS(=O)(=O)c1ccc(-c2ccc(C=O)o2)cc1,3%,4%,0%,-5%,1%,0%
CCOC(=O)/C=C/C(=O)OCC(=O)Nc1ccc(Cl)cc1Cl,0%,-6%,-1%,11µM*,/,3%
CCC(=O)N1CCc2cc(S(=O)(=O)NCCC(=O)Nc3ccc(OC)c(Cl)c3)ccc21,/,/,2%,2%,/,/
Cc1cc(-c2ccco2)c(C#N)c2nc3ccccc3n12,-8%,-19%,1%,28µM*,-71%,-10%
CC1CCN(c2cc(N(C)CCO)c([N+](=O)[O-])c3nonc23)CC1,2%,1%,0%,45µM*,/,7%
O=C(c1ccccc1)c1ccc(Oc2ccc([N+](=O)[O-])cc2[N+](=O)[O-])cc1,/,-4%,1%,/,/,/
SMILES,SARS PLP yeast,RE007 growth inh,TbPYK inhibitor,Sm TGR inh,NS1 function inh,LmPK inh
COc1ccc(/C=C2\CN(Cc3ccccc3)C/C(=C\c3ccc(OC)c(O)c3)C2=O)cc1O,4%,4%,2%,45µM*,15%,-2%
CNC(=O)COc1ccc(S(=O)(=O)Nc2ccc(OC)cc2)cc1,1%,17%,-4%,-12%,-2%,5%
CCOc1cc(C#N)c(NC(=O)Cn2nnc(-c3ccc(C)cc3)n2)cc1OCC,/,/,2%,13%,/,/
O=C(Nc1ccccc1)C(=O)Nc1cccnc1,-2%,-19%,-16%,6%,-2%,14µM*
CCCCOC(=O)c1ccc(NC(=O)c2cc3c(=O)n4cccc(C)c4nc3n2C)cc1,/,/,6%,-10%,/,/
CCOC(=O)c1cccc(NC(=S)NC(=O)c2cccnc2)c1,6%,-6%,-5%,22µM*,6%,3%
Fc1cccc(F)c1/C=C/c1ccc2ccccc2n1,-35%,?,?,-25%,-21%,8.9µM*
CCCNC(=O)CS(=O)(=O)Cc1nc(-c2ccccc2C)oc1C,1%,0%,-2%,50µM*,-21%,-4%
CCOC(=O)[C@@H](N)CS,/,/,5%,/,/,/
COc1ccccc1Nc1nc(N)nc(CN2CCCCCC2)n1,3%,2%,-4%,32µM*,-3%,7%
COc1ccc(N=NC2=C(O)CC(C)(C)CC2=O)c(OC)c1,0%,6%,4%,-19%,-2%,-1%
CCC1Sc2ccc(S(=O)(=O)CCC(=O)Nc3ccc(NC(C)=O)cc3)cc2NC1=O (stereo unspecified),-1%,6%,-9%,-3%,4%,3%
O=C(Nc1ccc2oc(-c3cccc4c(Br)cccc34)nc2c1)c1ccc(F)cc1,/,/,3%,-2%,/,/
Cc1ccc(/C=C/C(=O)Nc2cccc(S(=O)(=O)N3CCOCC3)c2)o1,-7%,-13%,?,11µM*,?,-17%
O=C(CNC(=O)Cc1ccccc1)N=Nc1c(O)[nH]c2ccccc12,-4%,-19%,6%,3%,-12%,-2%
CCOC(=O)c1c(C)n(-c2ccccc2)c2ccc(OC(=O)c3cc(OC)cc(OC)c3)cc12,/,/,1%,-1%,/,/
Cc1cccc(N2CCN(C(=O)c3cnn(-c4ccccc4)c3C3CCN(C(=O)OC(C)(C)C)CC3)CC2)c1C,/,/,-14%[15.4 µM],7%,/,/
CCN(CC)CCN1C(=O)C(O)=C(C(=O)c2cccs2)C1c1ccc(C)o1 (stereo unspecified),-1%,0%,-11%,28µM*,-3%,3%
Cc1ccc(-n2c(=O)c3cccnc3n2CC(=O)Nc2cccc(C)c2C)cc1,/,/,-2%,1%,/,/
CC(C)COCc1ccc(O)c2ncccc12,-1%,?,3%,16µM*,-36%,6%
N[C@@H](CSCCCO)C(=O)O,/,/,5%,/,/,/
O=C(O)CCC(=O)c1ccc[nH]1,/,/,/,/,0%,/
CC(C)(CO)NC(=S)NCc1ccco1,-1%,-3%,-11%,25µM*,2%,-1%
O=C(O)c1ccc(N2C(=O)CC(N3CCC(c4nc5ccccc5[nH]4)CC3)C2=O)cc1 (stereo unspecified),1%,0%,-12%,22µM*,2%,0%
CCOC(=O)Cn1c(=O)n(CC2CCCO2)c2nc(-c3ccc(CC)cc3)nc(C(N)=O)c21 (stereo unspecified),/,/,2%,-5%,/,/

# Source: PubChem BioAssay (National Center for Advancing Translational Sciences (NCATS))
